Measurements: PubChem BioAssay (NCI)
The panel holds about 83,000 compounds, 20% with a hit somewhere; the sample as a whole holds those more often.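 Step 1: grow cells in 96-well plates. Step 2: add test compound at a single concentration. Step 3: incubate 48 h. Step 4: record percent growth.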 Unmarked numbers belong to inactive results. The source made the active and inactive calls. Rule for the calls: active = growth percent below 10; inactive = the rest.

Each molecule was assayed on NCI-H522 lung (assay: NCI-60 one-dose screen, 48 h (100 = growth as untreated, 0 = no growth, -100 = all killed)). Conditions: 10 µM.

With `Cc1ncc(C(=O)Nc2ccc(CN3CCN(C)CC3)c(C(F)(F)F)c2)cc1C#Cc1cnc(NC2CC2)c2ncccc12` the growth was -76.4% (active).
With `Oc1ccc2ccccc2c1/C=N\Nc1ccccn1` the growth was 6.74% (active).

Point of comparison: `CCCNC(=O)Oc1ccc(/C(=C(/CC)Cc2ccccc2)c2ccc(OCCN(CC)CC)cc2)cc1`, growth 76.8%. Against it:
- Oc1ccc([S+](c2ccc(O)cc2)c2ccc(O)cc2)cc1 — higher, 112%

Each molecule was assayed on A549/ATCC NSCLC in the same assay as above. Conditions: 10 µM unless noted.

Point of comparison: `CC([C@H]1CCC2C3CCC4C[C@@H](N)CC[C@]4(C)C3CC[C@@]21C)N(C)C` (stereo partly specified), growth 86.1%. Against it:
- Cc1cc(CSc2ccc(Cl)cc2)ccc1N — lower, 60.3%
- CC(=O)C(CO)C(=O)Nc1ccccc1 (stereo unspecified) — higher, 93.6%
- Cc1nc2ccccc2c(=O)n1-c1cccc(OCc2cn(-c3cccc(O)c3)nn2)c1 — higher, 95.3%
- CCCCCCCCCCN1CC2CCCCC2C1 (stereo unspecified) — higher, 97.3%
- CCCCN(CCC)CCCCCCCCCCN1CCCc2ccccc21 — higher, 97.3%
- O=C1C(Cl)=C(Nc2ccc(Nc3ccccc3)c(NC3=C(Cl)C(=O)c4ccccc4C3=O)c2)C(=O)c2ccccc21 — higher, 92.7%
- CN1CCN(Cc2ccc(NC(=O)c3cncc(C#Cc4c(N)ncc5ccc(F)cc45)c3)cc2C(F)(F)F)CC1 — lower, 26.5%
- COc1cccc(CNC(=O)c2cccc(C3CC(=O)c4c(cc(OC)c(OC)c4OC)O3)c2)c1 (stereo unspecified) — lower, 80.8%
- COC(=O)C1CC(=O)N(C(=O)Nc2ccc(Cl)cc2Cl)C1 (stereo unspecified) — higher, 96.3%
- O=C(/C=C\c1ccc(NCc2ccc(C(=O)O)cc2)cc1)CCl — higher, 100%
- CC1(C)NC(=S)NC1=O — higher, 98%
- COc1ccc(-c2nc(N)n(C(=S)Nc3ccccc3)n2)cc1 — higher, 102%
- O=C(O)c1ccc(-c2nn(-c3ccc(C(=O)O)cc3)cc2CNc2ccc(Br)cc2)cc1 — higher, 101%
- CCS(=O)(=O)N[C@@H]1O[C@H](COC(C)=O)C(OC(C)=O)[C@H](OC(C)=O)C1OC(C)=O (stereo partly specified) — higher, 88.7%
- CCC(C)(C)c1ccc(OCCCCCCN2CCN(c3ccc(C)c(Cl)c3)CC2)cc1 — higher, 97%
- COc1ccc2cnc(N)c(C#Cc3cc(C(=O)Nc4ccc(CN5CCN(C)CC5)c(C(F)(F)F)c4)cnc3C)c2c1 — lower, 61.5%
- COc1ccc(-c2nc(SCC(C)C)nc(Nc3ccc(C(=O)O)cc3)c2C#N)cc1 — higher, 89%
- CCCCCCCCCCCCCCCCC(=O)O.CCCCCCCCCCCCCCCCCC(=O)O.CCCCCCCCCCCCCCCCCC(=O)O.CCCCCCCCCCCCCCCCCC(=O)O.CCCCCCCCCCCCCCCCCC(=O)O.CO[CH-]OC12COC1CC(O)C1(C)C(O)C(OC(C)O)C3=C(C)C(OC(=O)C(O)C([NH-])c4ccccc4)CC(O)(C(OC(=O)c4ccccc4)C21)C3(C)C.[Cu+].[Zn].[Zn].[Zn].[Zn].[Zn] (stereo unspecified) — lower, 27.8%
- O=C1c2cc([N+](=O)[O-])ccc2-c2cc(Cl)c(NC(=O)C(F)(F)F)cc21 — higher, 108%
- CCCNC(=O)Oc1ccc(/C(=C(/C)Cc2ccc(OC)cc2)c2ccc(OCCN3CCCCC3)cc2)cc1 — lower, 84.4%
- CC(=O)CCS(=O)c1ccccc1 (stereo unspecified) — higher, 96.1%
- N#CC1=C(N2CCOCC2)NC2c3ccccc3Sc3ccccc3N2C1=N (stereo unspecified) — higher, 103%
- CC(C)(C)OC(=O)N1C/C(=C\c2ccccc2)C(=O)/C(=C/c2ccccc2)C1 — higher, 92.7%
- N#Cc1ccc(NC2c3ccccc3CC2O)cc1 (stereo unspecified) — higher, 106%
- CCN(CC)c1ccc2nc3ccc(N=Nc4ccc(O)cc4)cc3[n+](-c3ccccc3)c2c1 — lower, 35.9%
- CC(C)CSc1nc(-c2ccc(F)cc2)c(C#N)c(N2CCCCC2)n1 — higher, 86.6%
- Cc1ccc(C(=O)Nc2ccc(CN3CCN(C)CC3)c(C(F)(F)F)c2)cc1C#Cc1cnc(N)c2ccc(C#N)cc12 — lower, 36.7%
- CCCCCN1CCN(C(CC(=O)c2ccccc2)C(=O)c2ccccc2)CC1 (stereo unspecified) — higher, 101%

For `C/C=C(/C)C(=O)OC1C=C(CO)C(=O)C(OC(=O)/C(C)=C\C)C1C(C)C` (stereo unspecified), the growth was -9.36% (active).
`Cc1ccc(C(=O)Nc2ccc(CN3CCN(C)CC3)c(C(F)(F)F)c2)cc1C#Cc1cncc2ncccc12` was tested, and the growth was -82.1% (active).
With `Cc1ncc(C(=O)Nc2ccc(CN3CCN(C)CC3)c(C(F)(F)F)c2)cc1C#Cc1c(N)ncc2ccccc12` the growth was -96.6% (active).
